Measurements as given in PubChem BioAssay (Tox21).
Inconclusive results are not listed. Activity calls are given as the source filed them. Unless noted, the call rests on the fitted dose curve.

How the values were obtained:
[1] = biological target: Peroxisome proliferator-activated receptor delta (Homo sapiens) (UniProt Q03181); assay: qHTS assay to identify small molecule agonists of the peroxisome proliferator-activated receptor delta (PPARd) signaling pathway (AID 743212);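 further: HEK293H cells with PPARd UAS beta-lactamase reporter GeneBLAzer system; on the % scale 0 is the no-effect control and ±100 the full control effect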
Peroxisome proliferator-activated receptor delta (Homo sapiens), sequence (Q03181 whole entry, looked up): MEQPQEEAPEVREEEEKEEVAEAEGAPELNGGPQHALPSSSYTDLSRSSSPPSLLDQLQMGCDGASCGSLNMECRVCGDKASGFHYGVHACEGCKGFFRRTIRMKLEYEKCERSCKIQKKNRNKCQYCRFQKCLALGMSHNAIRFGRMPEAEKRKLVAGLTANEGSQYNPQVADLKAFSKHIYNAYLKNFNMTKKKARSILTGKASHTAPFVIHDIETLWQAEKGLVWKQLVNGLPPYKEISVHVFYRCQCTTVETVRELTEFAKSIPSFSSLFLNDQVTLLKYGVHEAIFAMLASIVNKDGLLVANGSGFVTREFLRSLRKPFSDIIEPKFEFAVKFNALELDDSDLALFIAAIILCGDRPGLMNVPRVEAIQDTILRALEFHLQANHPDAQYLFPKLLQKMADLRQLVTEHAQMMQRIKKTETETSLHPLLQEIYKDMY
Procedure, shortened: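 Beta-lactamase reporter read by fluorescence (LiveBLAzer B/G FRET, 2 h, room temperature). Test agents, in DMSO, incubated at 37 C with PPARd-bla HEK293H cells.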

[2] = qHTS assay to identify small molecule antagonists of the peroxisome proliferator-activated receptor delta (PPARd) signaling pathway - cell viability counter screen (AID 743213; active means well fitted curve in the direction sought with a large enough effect in the repeat runs; an effect the other way counts as inactive or inconclusive; further: on the % scale 0 is the no-effect control and ±100 the full control effect; nearly all actives have a fitted effect of over 50% in size)
Procedure, shortened: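 HEK293H cells with the PPARd UAS-bla reporter, co-treated 17 h at 37 C with compounds and L165041 (300 nM final), were lysed with CellTiter-Glo. Luminescence indicated viable cell content.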

[3] = biological target: Peroxisome proliferator-activated receptor delta (Homo sapiens) (UniProt Q03181); assay: qHTS assay to identify small molecule antagonists of the peroxisome proliferator-activated receptor delta (PPARd) signaling pathway (AID 743215; active means well fitted inhibition curve with a large enough effect in the signal ratio in the repeat runs, not every such curve was filed as active; the % refers to the signal ratio;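 further: cells stimulated with agonist L165041 at 300 nM final during compound exposure; series mostly up to about 62 µM; on the % scale 0 is the no-effect control and ±100 the full control effect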)
Procedure, shortened: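 Fluorescence from cleaved LiveBLAzer B/G FRET substrate (2 h, room temperature) reports PPARd-driven beta-lactamase in HEK293H UAS-bla cells. Cells had been treated 17 h at 37 C with compound plus 300 nM final L165041.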

[4] = biological target: Bile acid receptor (Homo sapiens) (UniProt Q96RI1); assay: qHTS assay to identify small molecule antagonists of the farnesoid-X-receptor (FXR) signaling pathway (AID 743217; active means well fitted inhibition curve with a large enough effect in the signal ratio in the repeat runs, not every such curve was filed as active; the % refers to the signal ratio; further: on the % scale 0 is the no-effect control and ±100 the full control effect)
Bile acid receptor (Homo sapiens), sequence (Q96RI1 whole entry, looked up): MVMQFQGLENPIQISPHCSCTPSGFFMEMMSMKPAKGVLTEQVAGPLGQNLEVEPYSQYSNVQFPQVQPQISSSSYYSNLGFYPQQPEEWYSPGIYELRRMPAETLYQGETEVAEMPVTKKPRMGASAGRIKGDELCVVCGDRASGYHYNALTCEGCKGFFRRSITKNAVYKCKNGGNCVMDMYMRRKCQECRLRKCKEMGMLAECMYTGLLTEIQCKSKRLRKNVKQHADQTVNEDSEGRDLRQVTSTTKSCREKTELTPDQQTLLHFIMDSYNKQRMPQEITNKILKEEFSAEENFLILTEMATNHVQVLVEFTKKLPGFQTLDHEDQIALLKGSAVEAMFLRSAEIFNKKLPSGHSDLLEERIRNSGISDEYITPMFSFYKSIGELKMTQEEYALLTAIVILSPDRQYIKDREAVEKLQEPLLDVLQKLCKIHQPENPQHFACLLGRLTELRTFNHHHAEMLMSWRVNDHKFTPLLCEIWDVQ
Procedure, shortened: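 FRET fluorescence after 2 h room-temperature LiveBLAzer loading gives the readout. Prior step: FXR-bla HEK 293T cells, seeded and incubated 5 h, received test compounds plus 50 uM final CDCA for 16 h at 37 °C.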

[5] = biological target: Bile acid receptor (Homo sapiens) (UniProt Q96RI1); assay: qHTS assay to identify small molecule agonists of the farnesoid-X-receptor (FXR) signaling pathway (AID 743220; active means well fitted activation curve with a large enough effect in the signal ratio in the repeat runs, not every such curve was filed as active; the % refers to the signal ratio; further: on the % scale 0 is the no-effect control and ±100 the full control effect)
Procedure, shortened: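 FXR-UAS-bla HEK 293T cells carrying a UAS-driven beta-lactamase reporter were plated for 5 h at 37C/5% CO2, then exposed to DMSO-dissolved Tox21 10K compounds for 16 h at 37C. A LiveBLAzer B/G FRET substrate was loaded for 2 h at room temperature before fluorescence reading.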

[6] = qHTS assay to identify small molecule antagonists of the farnesoid-X-receptor (FXR) signaling pathway - cell viability counter screen (AID 743221; active means well fitted cell-killing curve with a large enough effect in the repeat runs, not every such curve was filed as active; further: on the % scale 0 is the no-effect control and ±100 the full control effect; nearly all actives have a fitted effect of over 50% in size)
Procedure, shortened: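 Cytotoxicity counter screen run in the FXR-bla reporter wells: HEK 293T cells exposed to compound with 50 uM (final) chenodeoxycholic acid for 16 h, 37 C, then viability measured by CellTiter-Glo luminescence after 30 min, room temperature.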

[7] = biological target: Vitamin D3 receptor (Homo sapiens) (UniProt P11473); assay: qHTS assay to identify small molecule agonists of the vitamin D receptor (VDR) signaling pathway (AID 743222); further: on the % scale 0 is the no-effect control and ±100 the full control effect
Vitamin D3 receptor (Homo sapiens), sequence (P11473 whole entry, looked up): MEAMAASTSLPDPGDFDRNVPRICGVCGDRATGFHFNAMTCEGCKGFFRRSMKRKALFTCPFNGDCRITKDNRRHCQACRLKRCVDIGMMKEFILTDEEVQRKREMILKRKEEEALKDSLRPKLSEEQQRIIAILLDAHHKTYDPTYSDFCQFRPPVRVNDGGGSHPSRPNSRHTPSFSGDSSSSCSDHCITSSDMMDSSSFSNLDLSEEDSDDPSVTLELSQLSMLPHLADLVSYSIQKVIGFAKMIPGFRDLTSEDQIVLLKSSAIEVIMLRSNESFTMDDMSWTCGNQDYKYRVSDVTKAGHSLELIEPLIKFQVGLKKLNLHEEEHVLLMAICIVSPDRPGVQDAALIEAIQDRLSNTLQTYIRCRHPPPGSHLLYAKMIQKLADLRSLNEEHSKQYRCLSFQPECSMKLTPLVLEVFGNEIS
Procedure, shortened: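 Following 4 h attachment at 37C, VDR-bla cells (2,000 per well) received DMSO-dissolved compounds or controls. After 16 h incubation, LiveBLAzer B/G FRET substrate was added and fluorescence read 2 h later at room temperature.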

[8] = biological target: Vitamin D3 receptor (Homo sapiens) (UniProt P11473); assay: qHTS assay to identify small molecule antagonists of the vitamin D receptor (VDR) signaling pathway (AID 743223; active means well fitted inhibition curve with a large enough effect in the signal ratio in the repeat runs, not every such curve was filed as active; the % refers to the signal ratio; further: on the % scale 0 is the no-effect control and ±100 the full control effect)
Procedure, shortened: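 Antagonist mode: compound added to VDR-bla cells alongside agonist 1alpha,25-dihydroxyvitamin D3 (3 nM final), incubation 16 h at 37C. Read-out is LiveBLAzer FRET fluorescence, 2 h at room temperature.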

[9] = qHTS assay to identify small molecule agonists of the vitamin D receptor (VDR) signaling pathway - cell viability counter screen (AID 743224; active means well fitted curve in the direction sought with a large enough effect in the repeat runs; an effect the other way counts as inactive or inconclusive; further: series mostly up to about 63 µM; on the % scale 0 is the no-effect control and ±100 the full control effect; nearly all actives have a fitted effect of over 50% in size)
Procedure, shortened: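 In parallel with the bla FRET readout, cytotoxicity toward VDR-bla cells after 16 h compound exposure was assessed by CellTiter-Glo, with luminescence recorded after a 30 min room-temperature incubation.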

[10] = qHTS assay to identify small molecule antagonists of the vitamin D receptor (VDR) signaling pathway - cell viability counter screen (AID 743225; active means well fitted curve in the direction sought with a large enough effect in the repeat runs; an effect the other way counts as inactive or inconclusive; further: on the % scale 0 is the no-effect control and ±100 the full control effect; nearly all actives have a fitted effect of over 50% in size)
Procedure, shortened: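 Cytotoxicity counter screen read by CellTiter-Glo luminescence (30 min, room temperature) in the same wells as the VDR-bla antagonist readout. HEK 293T VDR-UAS-bla cells had 16 h at 37C with compound and 3 nM (final) 1-alpha,25-dihydroxyvitamin D3, then 2 h with FRET substrate.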

[11] = qHTS assay to identify small molecule agonists of the NFkB signaling pathway (AID 1159509; active means well fitted curve in the direction sought with a large enough effect in the signal ratio in the repeat runs, not every such curve was filed as active; the % refers to the signal ratio)
Procedure, shortened: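 Readout: FRET fluorescence, 405 nm excitation, 460/530 nm emission; beta-lactamase expression disrupts FRET. Cells: ME-180 stably carrying NF-kB-driven bla reporter. Compound exposure 5 hr, 37 C, 5% CO2.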

[12] = qHTS assay to identify small molecule agonists of the NFkB signaling pathway - cell viability counter screen (AID 1159515); further: series mostly up to about 61 µM; on the % scale 0 is the no-effect control and ±100 the full control effect; nearly all actives have a fitted effect of over 55% in size
Procedure, shortened: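 Plate 2,000 NFkB-bla ME-180 cells/well; incubate overnight. Add compounds, 5 hr at 37 C. Add FRET substrate, 1.5 hr RT. Add CellTiter-Glo, 30 min RT; read luminescence.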

[13] = qHTS assay to identify small molecule agonists of the endoplasmic reticulum stress response signaling pathway (AID 1159516; active means well fitted activation curve with a large enough effect in the signal ratio in the repeat runs, not every such curve was filed as active; the % refers to the signal ratio; further: on the % scale 0 is the no-effect control and ±100 the full control effect)
Procedure, shortened: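 Beta-lactamase expression from the ER stress response element in HeLa reporter cells is quantified with the LiveBLAzer B/G FRET substrate, read at 405 nm excitation after 2 hr at room temperature, following 5 hr compound treatment at 37 C.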

[14] = qHTS assay to identify small molecule agonists of the endoplasmic reticulum stress response signaling pathway - cell viability counter screen (AID 1159517)
Procedure, shortened: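 Cytotoxicity of test compounds toward ESRE-bla HeLa cells was assessed after 5 hr exposure. The luminescent CellTiter-Glo signal was measured 30 min after reagent addition.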

[15] = qHTS assay to identify small molecule antagonists of the retinoid-related orphan receptor gamma (ROR-gamma) signaling pathway - cell viability counter screen (AID 1159520; active means well fitted curve in the direction sought with a large enough effect in the repeat runs; an effect the other way counts as inactive or inconclusive)
Procedure, shortened: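 Tet-on ROR gamma CHO cells (1,000/well) were plated 4 hr, given compounds in DMSO for 2 hr at 37 C, then induced with 1 uM final doxycycline for 16 hr. Viability was read as ATP by CellTiter-Glo luminescence after 30 min.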

[16] = biological target: Nuclear receptor ROR-gamma (Homo sapiens) (UniProt P51449); assay: qHTS assay to identify small molecule antagonists of the retinoid-related orphan receptor gamma (ROR-gamma) signaling pathway (AID 1159521; active means well fitted curve in the direction sought with a large enough effect in the repeat runs; an effect the other way counts as inactive or inconclusive)
Procedure, shortened: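 Antagonist read-out: drop in luminescence (ONE-Glo) from an RORE-LUC reporter in CHO cells with doxycycline-inducible ROR-gamma; 2 hr compound pretreatment, 1 uM doxycycline, 16 hr incubation at 37 C.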

[17] = qHTS assay to identify small molecule agonists of the AP-1 signaling pathway - cell viability counter screen (AID 1159525); further: nearly all actives have a fitted effect of over 55% in size
Procedure, shortened: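 Each titration point was normalised to DMSO and tetra n-octyl ammonium bromide controls. The read was Cell Titer Glo luminescence after 30 min at RT, following 5 h compound exposure of ME-180 AP-1-bla cells at 37 °C.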

[18] = qHTS assay to identify small molecule agonists of the AP-1 signaling pathway (AID 1159526); further: on the % scale 0 is the no-effect control and ±100 the full control effect
[19] = biological target: Retinoic acid receptor RXR-alpha (Homo sapiens) (UniProt P19793); assay: qHTS assay to identify small molecule agonists of the RXR signaling pathway (AID 1159527); further: on the % scale 0 is the no-effect control and ±100 the full control effect; nearly all actives have a fitted effect of over 35% in size
Retinoic acid receptor RXR-alpha (Homo sapiens), sequence (P19793 whole entry, looked up): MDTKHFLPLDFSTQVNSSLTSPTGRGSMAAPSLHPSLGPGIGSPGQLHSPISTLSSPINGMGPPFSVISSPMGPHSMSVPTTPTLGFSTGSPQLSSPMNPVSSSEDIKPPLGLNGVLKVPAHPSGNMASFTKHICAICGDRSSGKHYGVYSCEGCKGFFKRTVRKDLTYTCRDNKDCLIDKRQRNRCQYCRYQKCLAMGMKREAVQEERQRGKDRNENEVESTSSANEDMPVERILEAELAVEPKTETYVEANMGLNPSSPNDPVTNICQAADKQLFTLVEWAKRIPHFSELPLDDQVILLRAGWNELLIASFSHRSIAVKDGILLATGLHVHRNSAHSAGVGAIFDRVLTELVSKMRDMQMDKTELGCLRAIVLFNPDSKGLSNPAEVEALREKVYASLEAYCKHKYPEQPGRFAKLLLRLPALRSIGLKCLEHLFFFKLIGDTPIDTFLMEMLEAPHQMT
Procedure, shortened: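 Agonist-mode beta-lactamase reporter assay: HEK 293T RXR-alpha-UAS-bla cells treated 16 hr at 37 C with compounds, 9-cis retinoic acid as positive control. LiveBLAzer FRET substrate, 405 nm excitation, 460/530 nm emission.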

[20] = qHTS assay to identify small molecule agonists of the farnesoid-X-receptor (FXR) signaling pathway - cell viability counter screen (AID 743218; active means well fitted curve in the direction sought with a large enough effect in the repeat runs; an effect the other way counts as inactive or inconclusive; further: on the % scale 0 is the no-effect control and ±100 the full control effect; nearly all actives have a fitted effect of over 45% in size)
Procedure, shortened: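 Readout: CellTiter-Glo luminescence, 30 min RT, multiplexed after the FXR-bla FRET reading. HEK 293T FXR-UAS-bla cells received compound 5 h post-plating and were incubated 16 h at 37 C.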

Cc1cccc(Nc2ccncc2S(=O)(=O)NC(=O)NC(C)C)c1
inactive: outcome [1] | outcome [2] | outcome [3] | outcome [4] | outcome [5] | outcome [6] | outcome [7] | outcome [8] | outcome [9] | outcome [10] | outcome [11] | outcome [12] | outcome [13] | outcome [14] | outcome [15] | outcome [16] | outcome [17] | outcome [18] | Potency [19]

Nc1c(NC/C=C\COc2cc(CN3CCCCC3)ccn2)c(=O)c1=O
inactive: outcome [1] | outcome [2] | outcome [3] | outcome [4] | Potency [20] | outcome [5] | outcome [8] | outcome [9] | outcome [10] | outcome [11] | outcome [12] | outcome [13] | outcome [14] | activity, negative = cytotoxicity [15] 0% [at 19 µM] | activity change, negative = inhibition [16] -0.0898% [at 19 µM] | viability change, negative = cytotoxic [17] -1.48% [at 15.8 µM] | activation [18] -3.62% [at 15.8 µM] | activation [19] 10.6% [at 15.8 µM]

Cc1ccc(C(=O)C(=O)O)cc1C
inactive: outcome [1] | outcome [2] | outcome [3] | Potency [20] | outcome [7] | outcome [8] | outcome [9] | outcome [10] | outcome [11] | outcome [12] | outcome [13] | outcome [14] | outcome [15] | outcome [16] | outcome [17] | outcome [18] | Potency [19]

CCCOCCOCCOCCO
inactive: outcome [1] | outcome [2] | outcome [3] | outcome [4] | outcome [5] | outcome [7] | outcome [9] | outcome [10] | outcome [11] | outcome [12] | outcome [13] | outcome [14] | outcome [15] | outcome [16] | outcome [17] | outcome [18] | Potency [19]

CCC1Nc2cc(Cl)c(S(N)(=O)=O)cc2S(=O)(=O)N1 (stereo unspecified)
inactive: outcome [1] | outcome [2] | outcome [3] | outcome [4] | outcome [5] | outcome [6] | outcome [7] | outcome [8] | outcome [9] | outcome [10] | outcome [11] | outcome [12] | outcome [13] | outcome [14] | outcome [15] | outcome [16] | outcome [17] | outcome [18] | Potency [19]

O=C1OC(=O)c2ccccc21
inactive: outcome [1] | outcome [2] | outcome [3] | outcome [4] | outcome [5] | outcome [6] | outcome [7] | outcome [8] | outcome [9] | outcome [11] | outcome [12] | outcome [13] | outcome [14] | outcome [15] | outcome [16] | outcome [17] | outcome [18] | Potency [19]

O=c1[nH]c(=O)c2[nH]c(=O)[nH]c2[nH]1
inactive: activation [1] 2.22% [at 13.2 µM] | viability change, negative = cytotoxic [2] -1.61% [at 13.7 µM] | ratio activity, negative = inhibition [3] -0.0973% [at 13.7 µM] | viability change, negative = cytotoxic [20] 18.5% [at 13.2 µM] | activity change, negative = cytotoxicity [6] 0.395% [at 13.2 µM] | activity change, negative = cytotoxicity [9] -0.867% [at 13.2 µM] | viability change, negative = cytotoxic [10] 18.1% [at 6.95 µM] | activation [11] -0.0901% [at 6.95 µM] | activity, negative = cytotoxic [12] 1.31% [at 6.95 µM] | activation [13] -2.27% [at 6.95 µM] | activity change, negative = cytotoxicity [14] -24.3% [at 6.95 µM] | activity, negative = cytotoxicity [15] -0.126% [at 8.39 µM] | activity change, negative = inhibition [16] 25.7% [at 8.39 µM] | viability change, negative = cytotoxic [17] 10.8% [at 6.97 µM] | activation [18] -0.69% [at 6.97 µM] | activation [19] 3.02% [at 6.98 µM]

CCCCCCCCCCCCC1CO1 (stereo unspecified)
inactive: outcome [1] | outcome [2] | outcome [3] | outcome [4] | Potency [20] | outcome [5] | outcome [6] | outcome [9] | outcome [11] | outcome [12] | outcome [13] | outcome [14] | outcome [15] | outcome [16] | outcome [17] | outcome [18] | Potency [19]
